Bioassay records from PubChem BioAssay.
Many of the other results were omitted from the sample, so hits are more common in it than they were.
Shiga inhibitor = blocks Shiga toxin action in Vero cells | AID 2315 | inhibition, % at 38.7 µM | actives 9.2% (n = 290,000) | Vero cells, Shiga toxin protein synthesis inhibition reporter; in the data active = inhibition mostly above about 28%, no sharp cut-off; inactive = mostly below about 43%; also: 0% is about no effect
Giardia FBPA inh = Giardia lamblia aldolase inhibition; A8B2U2; purified Giardia FBPA; actives 0.71% (n = 290,000); Potency, µM (top dose mostly 59.6 µM), inactives show at the top dose activity, negative = inhibition, usual class: inhibitors; AID 2451; also: potency is read from the fitted curve at half-maximal effect; % is scaled to controls: 0 for no effect and ±100 for the full control effect; nearly all actives have a fitted effect of over 55% in size
Target sequence (A8B2U2 whole entry, looked up): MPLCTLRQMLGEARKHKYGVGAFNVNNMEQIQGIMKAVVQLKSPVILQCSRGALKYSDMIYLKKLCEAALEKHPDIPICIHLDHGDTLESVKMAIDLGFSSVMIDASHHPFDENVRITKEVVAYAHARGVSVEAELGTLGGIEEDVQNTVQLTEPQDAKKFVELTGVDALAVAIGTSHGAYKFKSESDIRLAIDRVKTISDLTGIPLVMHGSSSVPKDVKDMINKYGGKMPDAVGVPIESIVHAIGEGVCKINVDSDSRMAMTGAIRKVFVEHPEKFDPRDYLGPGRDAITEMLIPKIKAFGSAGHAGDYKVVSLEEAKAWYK
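Giardia FBPA (40 nM reagent) was preincubated 10 min at RT with compound (up to 57.5 uM final), then substrate plus GAPDH/TPI/NAD/arsenate coupling system with diaphorase/resazurin was added; resorufin fluorescence (525/598 nm) was read after 20 min.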
Tb PYK inh = T. brucei pyruvate kinase inhibition. Q57TT1. TbPYK enzyme, Kinase-Glo Plus ATP luminescence, 45 min. Potency, µM (series often up to 76.8 µM), without a hit: at the top dose activity, negative = inhibition, actives largely listed as inhibitors. actives 0.12% (n = 410,000). AID 624173; also: potency is read from the fitted curve at half-maximal effect; % is scaled to controls: 0 for no effect and ±100 for the full control effect; nearly all actives have a fitted effect of over 50% in size
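Enzyme and substrate buffer are dispensed first and compound is pin-transferred. ADP at 130 uM final then starts the reaction, which runs 45 min at room temperature. Detection reagent is added for 10 min before luminescence is imaged.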
LmPK inhibitor = blocks Leishmania mexicana pyruvate kinase activity; Q27686; purified LmPK, Kinase-Glo ATP luminescence, 1 h; Potency, µM (doses to about 57.5 µM), without a hit: top-dose activity change, negative = inhibition, hits mostly inhibitors; actives 0.37% (n = 290,000); AID 1721; also: potency is read from the fitted curve at half-maximal effect; % is scaled to controls: 0 for no effect and ±100 for the full control effect
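qHTS format; LmPK 0.1 nM; substrates PEP 0.5 mM and ADP 0.1 mM. One-hour room-temperature incubation, then coupled luciferase luminescence; 0.5 nM enzyme wells mark activation.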
CHX counter = counter-screen hit for Shiga toxin inhibitors, cycloheximide; cell reporter, cycloheximide protein synthesis inhibition counterscreen; max response, %; actives 12% (n = 300,000); in the data active = max response mostly above about 13%, no sharp cut-off; inactive = mostly below about 14%; also: read at 38.3 µM for the half of the compounds with a filed dose; 0% is about no effect
Sm TGR block = blocks Schistosoma mansoni thioredoxin glutathione reductase. Q962Y6. purified TGR, DTNB reduction, TNB absorbance 405 nm. Potency, µM (titrated, usually from 114 µM), for the others: top-dose activity change, negative = inhibition, hits mostly inhibitors. AID 485364. actives 3% (n = 360,000); also: potency is read from the fitted curve at half-maximal effect; % is scaled to controls: 0 for no effect and ±100 for the full control effect; nearly all actives have a fitted effect of over 60% in size
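First, TGR (20 nM dispensed) and NADPH were mixed with compound. Second, a 15 min room-temperature incubation followed. Third, further NADPH and then DTNB were added to start the reaction. Finally, TNB absorbance was monitored kinetically.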
* = called active by the depositor; i = inactive; ? = inconclusive; · = no result shown; + = active, no number; [ ] = another dose, or the depositor's remark. Unless noted, calls follow the shape of the dose curve; as a rule, active = well fitted curve in the direction sought with a large enough effect; inconclusive = small, poorly fitted or top-dose-only effect, or another doubt; inactive = no such curve, though single readings can be large; an effect the other way counts as inactive or inconclusive.

SMILES | Shiga inhibitor | Giardia FBPA inh | Tb PYK inh | LmPK inhibitor | CHX counter | Sm TGR block
C=CCn1c(C)cc(C(=O)CSc2nc3ccccc3c(=O)[nH]2)c1C | 90* | -16% | -28% | -1% | 63* | -3%
O=C(Nc1cccc([N+](=O)[O-])c1)c1cc2ccccc2cc1O | 108* | -25% | 6% | 6% | 49* | 7%
CCOC(=O)c1sc2nc(-c3ccco3)c3c(c2c1N)CC(C)(C)OC3 | -10 | ? | ? | 1% | 1 | 0.89µM*
COc1ccc(OCc2cc(C(=O)N(C)CCC3CCOCC3)no2)c(Cl)c1 | 60* | · | -24% | -7% | 32* | -20%
Cc1ccc(-n2cc(CN3CCN(c4ccccn4)CC3)c(-c3ccc(F)cc3)n2)cc1 | 33 | 0% | 1% | -3% | 4 | 13%
CC(C)=CCN1CCN(Cc2cnc(C)s2)CC1CCO (configuration not stated) | 70* | -23% | 2% | 4% | 43* | 11%
CCN(CC)CCN(C(=O)CCS(=O)(=O)c1ccccc1)c1nc2cc3c(cc2s1)OCO3 | -3 | -20% | 0% | -3% | -1 | 8.9µM*
COc1ccccc1CNC(=O)C(CC(C)C)NS(=O)(=O)c1ccc2c(c1)oc(=O)n2C (configuration not stated) | -10 | 0% | 2% | 1% | -5 | 0%
CCCOc1ccc(-c2nnc(-c3ccco3)o2)cc1 | 36 | 12% | -3% | -27% | 51* | 12%
O=C(CSc1nc(-c2cccc(Cl)c2)nc2cc(=O)[nH]n12)Nc1ccccc1 | · | · | -4% | · | · | -1%
COc1ccc2c(c1[N+](=O)[O-])CCC/C2=N/OC(=O)c1cccc2ccccc12 | 5 | -29% | 1% | 0% | 2 | -20%
Cc1cccc(OCC(O)Cn2c(N3CCCCC3)nc3c2c(=O)n(C)c(=O)n3C)c1 (configuration not stated) | -7 | 10% | -1% | -1% | 1 | 8%
Cn1cccc1-c1nc2ccc(NC(=O)c3ccco3)cc2[nH]1 | 56 | -6% | 2% | 0% | 44* | -13%
O=C(Cc1ccc(NC(=O)C2CCCN(C(=O)C3CCC3)C2)cc1)Nc1cccc(C(=O)N2CCCC2)c1 (configuration not stated) | · | · | -7% | · | · | ·
COc1ccc(N2CSC3=C(C#N)C(c4cccs4)CC(=O)N3C2)cc1 (configuration not stated) | 46 | 0.5µM* | -5% | 12% | 18* | 22µM*
COc1ccc(CNC(=O)CN2C(=O)c3ccc([N+](=O)[O-])cc3C2=O)cc1 | -17 | · | -4% | -2% | 6 | -2%
CCOc1ccc(NC(=O)Nc2ccc(NC(C)=O)cc2)cc1 | 22 | 6% | -3% | -1% | 3 | 0%
COc1cc(C2CC(=O)Nc3cc4c(cc32)OCCO4)cc(Br)c1OC (configuration not stated) | · | · | 1% | · | · | 1%
Cc1cccc(/C(N)=N/OC(=O)c2cccs2)c1 | 106* | -6% | ? | 13µM* | 71* | 3%
COc1ccc(CN2C(=O)C(CC(=O)NCCN3CCOCC3)CC(C(=O)N3CCOCC3)=C2C)cc1 (configuration not stated) | · | · | -6% | · | · | ·
CCCCOc1ccccc1C(=O)Nc1nonc1-c1ccccc1 | · | · | 10% | · | · | -4%
Cc1ccc(Nc2nc(-c3cccs3)cs2)nc1 | 53 | -5% | -8% | -28% | 31* | -5%
Cn1c(=O)c2c(SCC(=O)NCc3ccco3)nc(-c3cccc(F)c3)nc2n(C)c1=O | · | · | 1% | · | · | 0%
CCC(=O)Nc1cccc(-n2nnnc2SCC(=O)c2ccc(C)c(C)c2)c1 | 42* | 0% | -8% | 3% | 26* | ?
C=CCn1c(SCC(=O)NC(N)=O)nnc1-c1cc2c(s1)CCC(CC)C2 (configuration not stated) | 34 | 0% | 4% | 6% | 9 | -2%
SMILES | Shiga inhibitor | Giardia FBPA inh | Tb PYK inh | LmPK inhibitor | CHX counter | Sm TGR block
Cc1ccc(C)c(-n2c(-c3ccncc3)n[nH]c2=S)c1 | 15 | ? | ? | 20µM* | -3 | 1%
CC(C)Sc1nnc(-c2ccc(S(=O)(=O)N3CCOCC3)cc2)n1C | 37 | -3% | 2% | -8% | -3 | 50µM*
COc1ccccc1-c1nc(N2CCOCC2)c2ccccc2n1 | · | -11% | · | · | · | ·
COc1ccc(CC(N)c2csc(Nc3nncc4ccccc34)n2)cc1 (configuration not stated) | · | · | -8% | · | · | ·
COC(=O)c1ccc(Cn2c(C)c(C(=O)NCc3cccc([N+](=O)[O-])c3)sc2=O)o1 | · | · | 6% | · | · | ·
CC(C)c1nnc(NC(=O)c2nc(SCc3ccc(F)cc3)ncc2Cl)s1 | · | · | 1% | · | · | 2%
Cn1cnc(C(=O)N2CCN(C(=O)OC(C)(C)C)CC2)c1C(=O)N1CCN(C(=O)OC(C)(C)C)CC1 | · | · | 4% | · | · | 22µM*
COc1ccc(O)cc1 | · | · | -6% | · | · | ·
CN(C)c1ccc(/C=N\NC(=O)c2cccc3cc[nH]c23)cc1 | 56* | -10% | -1% | -13% | 32* | -6%
CC(C)CNC(=O)NC1(C(F)(F)F)Oc2ccccc2O1 | 24 | 0% | -8% | -4% | 7 | -9%
Cc1cc(NC(=O)/C=C/c2ccc(Cl)cc2)no1 | 73* | 4% | -4% | 0% | 23* | 0%
O=c1c(-c2ccc([N+](=O)[O-])cc2)coc2c(O)c(O)ccc12 | 57* | ? | -4% | -3% | 23* | 6%
c1ccc(-c2nn[nH]n2)c(Nc2cccc3c2CCCC3)c1 | -5 | 19% | · | · | -4 | ·
O=C(NCc1ccccn1)c1ccc(-c2ccccc2)cc1 | 64* | 1% | 4% | 2% | 36* | 2%
O=C(O)c1ccc(-c2ccc(/C=N/Nc3ccc([N+](=O)[O-])cc3)o2)cc1 | 92* | -18% | 1% | -2% | 16* | -9%
C=CCNC(=S)N/N=C/c1ccc(N(CC)Cc2ccccc2)cc1 | -3 | -1% | -17% | 6% | 13* | -1%
CCc1ccccc1NC(=O)NC1CCCCC1 | 13 | 34% | 10% | -11% | 14* | 17%
COc1cc(C2C3=C(CCCC3=O)Nc3ccc4ncccc4c32)ccc1O (configuration not stated) | 31 | -11% | -19% | 9% | 15* | -8%
